# Measurements as given in PubChem BioAssay.
# Activity calls are given as the source filed them.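 How the source made its calls: active means inhibition at or above 50% relative to wild type and mutant plate controls; inactive means inhibition below 50%.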
# Test: inhibitors of Chlamydomonas gravitaxis, primary screen, whole organism, Chlamydomonas reinhardtii, WT vs cilia-less mutant, absorbance, 96-well (AID 463189);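 further: 0% = wild type cc124 cells in DMSO and 100% = ciliumless bld1 mutant cells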
# Details: OD600 absorbance, 2 days, at 10 µM, hits give high values
row,SMILES,inhibition
1,CC(C)[C@@H]1NC(=O)[C@H](CCCCN)NC(=O)[C@@H](Cc2c[nH]c3ccccc23)NC(=O)[C@H](Cc2ccc(O)cc2)NC(=O)[C@H](C)N(C)C(=O)[C@H](Cc2ccccc2)NC1=O,6.6% (inactive)
2,Nc1cc(Cl)c(NC2=NCCN2)c(Cl)c1,-3.5% (inactive)
3,OCC1NCC(O)C(O)C1O (stereo not given),-0.461% (inactive)
4,CN(C)CCCO[C@@H]1[C@H]2OC(C)(C)O[C@H]2O[C@@H]1C(O)CO (stereo not given in full),0.355% (inactive)
5,CNC(=O)[C@H]1O[C@@H](n2cnc3c(NCc4ccc(I)cc4)nc(Cl)nc32)[C@H](O)[C@@H]1O,0.705% (inactive)
6,O=C(Cc1ccc(Cl)c(Cl)c1)OCCN1CCCC1,-10.1% (inactive)
7,O=C(O)CNC(=O)C(CS)Cc1ccccc1 (stereo not given),-0.967% (inactive)
8,NC[C@@H]1O[C@H](C23CC4CC(CC(C4)C2)C3)Cc2c1ccc(O)c2O,0.204% (inactive)
9,O=C1NC(O)=NC1(c1ccccc1)c1ccccc1,-1.32% (inactive)
10,OCc1cc(C(O)CNCCCCCCOCCCCc2ccccc2)ccc1O (stereo not given),6.68% (inactive)
11,NCCCC(=O)O,-6.87% (inactive)
12,C=CCn1c(=O)c2c(nc(-c3ccc(S(=O)(=O)O)cc3)n2C)n(C)c1=O,4.78% (inactive)
13,C[C@H](Cc1ccccc1)Nc1ncnc2c1ncn2[C@@H]1O[C@H](CO)[C@H](O)C1O (stereo not given in full),0.221% (inactive)
14,O=C(O)C1CCCN(CCC=C(c2ccccc2)c2ccccc2)C1 (stereo not given),11.4% (inactive)
15,CCCCCCCCCCCCCCCCCCOC[C@H](COP(=O)([O-])OCC[N+](C)(C)C)OC,-2.43% (inactive)
16,O=C(O)[C@@H]1C[C@@H](C(=O)O)N1,-5.37% (inactive)
17,CSc1nc(N)c2ncn([C@@H]3O[C@H](COP(=O)(O)OP(=O)(O)O)[C@H](O)C3O)c2n1 (stereo not given in full),6.63% (inactive)
18,O=c1[nH]c(=O)c2nc3ccccc3nc2[nH]1,-4.43% (inactive)
19,Nc1cc(=O)[nH]c(N)n1,-17.2% (inactive)
20,N.N.N.N.N.N.N.N.N.N.N.N.N.N.O.O.[Cl-].[Cl-].[Cl-].[Cl-].[Cl-].[Cl-].[Ru+4].[Ru+5].[Ru+5],97.5% (active)

row,SMILES,inhibition
1,CC1=C(CC(=O)O)c2cc(F)ccc2/C1=C\c1ccc(S(C)(=O)=O)cc1,2.22% (inactive)
2,CN1CCC2(CCN3CCc4c(oc5ccccc45)C3C2)N(C)C1=O (stereo not given),-3.27% (inactive)
3,CC1CC2C3CCC4=CC(=O)C=C[C@]4(C)[C@@]3(F)[C@@H](O)C[C@]2(C)[C@@]1(O)C(=O)CO (stereo not given in full),5.99% (inactive)
4,CC(C)C(=O)Nc1ccc([N+](=O)[O-])c(C(F)(F)F)c1,-17.5% (inactive)
5,CNc1ncnc2c1ncn2[C@H]1C[C@H](OP(=O)(O)O)[C@@H](COP(=O)(O)O)O1,1.24% (inactive)
6,NCCCCN=C(N)N,5.23% (inactive)
7,N=c1ccn2c(n1)OC1[C@@H](O)[C@@H](CO)O[C@H]12 (stereo not given in full),-5.06% (inactive)
8,NC(CCCP(=O)(O)O)C(=O)O (stereo not given),-5.37% (inactive)
9,CC1(C)NC(=O)N(c2ccc([N+](=O)[O-])c(C(F)(F)F)c2)C1=O,0.277% (inactive)
10,CCCCC[C@H](CC(=O)NO)C(=O)N[C@H](C(=O)N1CCC[C@H]1CO)C(C)C,-2.25% (inactive)
11,CCCCCCCCCCCCC/C=C/C(O)C(N)CO (stereo not given),-1.48% (inactive)
12,Cc1ccc(C(=O)O[C@H](C(=O)O)[C@H](OC(=O)c2ccc(C)cc2)C(=O)O)cc1 (tested in a mixture with another compound),5.96% (inactive)
13,C[C@H](O)C(=O)C1=Nc2c(nc(N)[nH]c2=O)NC1,7.45% (inactive)
14,Cn1cc(C(=O)OCC2CCN(CCNS(C)(=O)=O)CC2)c2ccccc21,6.02% (inactive)
15,CN(C)S(=O)(=O)c1ccc2c(c1)/C(=C/c1cc3c([nH]1)CCCC3)C(=O)N2,4.39% (inactive)
16,COC(=O)C1=C(C)NC(C)=C(C(=O)OCCN(C)Cc2ccccc2)C1c1cccc([N+](=O)[O-])c1 (stereo not given),-0.607% (inactive)
17,COc1ccc2c(c1)c(CC(=O)O)c(C)n2C(=O)c1ccccc1,2.3% (inactive)
18,CC12C(=O)OC(=O)C1(C)C1CCC2O1 (stereo not given),-3.97% (inactive)
19,N=S(=O)(O)Cc1noc2ccccc12,4.33% (inactive)
20,N[C@H](CO)C(=O)O,3.16% (inactive)
